Laboratory results from PubChem BioAssay AID2017 (National Center for Advancing Translational Sciences (NCATS), 2009).
Results filed as inconclusive are left out. Calls of active or inactive are those of the source. Calls follow the shape of the dose curve; as a rule, active = well fitted curve in the direction sought with a large enough effect; inconclusive = small, poorly fitted or top-dose-only effect, or another doubt; inactive = no such curve, though single readings can be large or run the other way.

Target: 4-diphosphocytidyl-2-C-methyl-D-erythritol kinase, chloroplastic (Arabidopsis thaliana) (UniProt O81014)
Sequence (O81014 whole entry, looked up): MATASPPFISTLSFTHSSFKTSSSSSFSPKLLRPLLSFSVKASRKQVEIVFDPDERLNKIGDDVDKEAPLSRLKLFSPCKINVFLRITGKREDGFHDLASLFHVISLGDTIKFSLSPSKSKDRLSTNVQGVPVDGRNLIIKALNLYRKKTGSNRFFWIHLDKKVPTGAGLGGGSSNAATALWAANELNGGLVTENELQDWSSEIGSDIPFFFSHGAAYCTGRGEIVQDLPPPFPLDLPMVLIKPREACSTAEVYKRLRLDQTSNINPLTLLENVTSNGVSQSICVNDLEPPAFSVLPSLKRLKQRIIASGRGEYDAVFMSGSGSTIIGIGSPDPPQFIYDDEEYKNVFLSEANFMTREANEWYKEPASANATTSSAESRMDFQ
Test: Confirmatory Assay for Inhibitors of Human Galactokinase (GALK): CDP-Me assay counterscreen
Conditions: ATP depletion, Kinase-Glo luminescence
Summary of the method: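 Luminescent read-out of ATP remaining (Kinase-Glo Plus) after 1 h at room temperature. Reaction: 0.25 ug/mL CDP-Me kinase, ATP 15 uM, CDP-ME 30 uM, HEPES pH8.0 buffer containing MgCl2, KCl, DTT and BSA.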

COc1cc(/C=C2\C(=N)N3N=C(S(=O)(=O)CC(C)C)SC3=NC2=O)ccc1OC(=O)c1ccco1
Potency: 29.8 µM (active)
